# Screening data from PubChem.
# Hits are enriched below; roughly 19% of the tested compounds scored in any of these assays.
# Pf growth 48h: Primary qHTS for delayed death inhibitors of the malarial parasite plastid, 48 hour incubation; P. falciparum luciferase growth in erythrocytes, 48 h; Potency, µM (top dose mostly 28.7 µM), without a hit: at the top dose activity change, negative = inhibition, most hits filed as inhibitors; 310,000 compounds, 5.9% hits; note: potency is the fitted concentration of half-maximal effect; % is set by controls: 0 for no effect and ±100 for the full control effect
#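 Erythrocytes infected with P. falciparum carrying an integrated firefly luciferase reporter (2% hematocrit, 0.1% parasitemia final) were exposed to compounds in RPMI 1640 with 0.5% Albumax at 37 C, 5% CO2. Growth inhibition was scored as reduced luminescence.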
# Cycloheximide cs: Cycloheximide Counterscreen for Small Molecule Inhibitors of Shiga Toxin; max response, %; 300,000 compounds, 12% hits; cell reporter, cycloheximide protein synthesis inhibition counterscreen; in the data active = max response mostly above about 13%, no sharp cut-off; inactive = mostly below about 14%; note: read at 38.3 µM for the half of the compounds with a filed dose; 0% is about no effect
# Shiga toxin inh: A qHTS for Small Molecule Inhibitors of Shiga Toxin; inhibition, % at 38.7 µM; 290,000 compounds, 9.2% hits; Vero cells, Shiga toxin protein synthesis inhibition reporter; in the data active = inhibition mostly above about 28%, no sharp cut-off; inactive = mostly below about 43%; note: 0% is about no effect
# Pf growth 96h: Primary qHTS for delayed death inhibitors of the malarial parasite plastid, 96 hour incubation. 320,000 compounds, 6.9% hits. Potency, µM (top dose mostly 28.7 µM), inactives show top-dose activity change, negative = inhibition, most hits filed as inhibitors. P. falciparum luciferase reporter growth, 96 h; note: potency is the fitted concentration of half-maximal effect; % is set by controls: 0 for no effect and ±100 for the full control effect
#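 P. falciparum expressing integrated firefly luciferase grown in erythrocytes (2% hematocrit, 0.05% parasitemia final) with compounds for 96 hours at 37 C, 5% CO2. Growth inhibition read as loss of luminescence after adding luciferase detection reagent.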
# SARS PLpro yeast: qHTS of Yeast-based Assay for SARS-CoV PLP. AID 485353, 2010. Potency, µM (series often up to 32.9 µM), for the others: at the top dose activity, positive = growth rescue, actives largely listed as activators. 330,000 compounds, 0.19% hits. S. cerevisiae expressing SARS-CoV PLpro, growth rescue; calls by dose curve; note: potency is the fitted concentration of half-maximal effect; 0% is about no effect; nearly all actives have a fitted effect of over 55% in size
# AMA1 RON2 block: qHTS for Inhibitors of AMA1-RON; Towards Development of Antimalarial Drug Lead: Primary Screen. Plasmodium falciparum AMA1 (3D7) - RON2 peptide interaction. AlphaScreen AMA1-biotinylated RON2 peptide binding. Potency, µM (series often up to 58.2 µM), for inactives: top-dose activity change, negative = inhibition, hits mostly inhibitors. 360,000 compounds, 0.2% hits. AID 720542, 2013;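 note: potency is the fitted concentration of half-maximal effect; 0% = vehicle wells and -100% = peptide control; nearly all actives have a fitted effect of over 45% in size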
#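 AMA1 (3D7) with his tag at 25 nM final met compounds first, then biotinylated RON2 peptide at 25 nM; detection used donor plus acceptor beads, 10 µg/mL apiece, read by AlphaScreen after 30 min at room temperature.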
# * marks the source's active call; other numbers are inactive results; ? = inconclusive; nt = no result given. Unless noted, calls come from the whole dose curve; as a rule, active = well fitted curve in the direction sought with a large enough effect; inconclusive = small, poorly fitted or top-dose-only effect, or another doubt; inactive = no such curve, though single readings can be large; an effect the other way counts as inactive or inconclusive.
SMILES,Pf growth 48h,Cycloheximide cs,Shiga toxin inh,Pf growth 96h,SARS PLpro yeast,AMA1 RON2 block
CCc1ccc(NC(=O)c2noc3c2CCCCC3)cc1,135.2%,22.8*,85.5*,3.7µM*,0.6%,-6.0%
CCOc1ccc(N=C(/C(C(=O)C(=O)N2CCOCC2)=C(\O)c2ccccc2)c2ccccc2)cc1,163.3%,53.0*,61.9*,-24.2%,-29.3%,37.2%
COc1cc(NC(=O)c2ccco2)c(OC)cc1NC(=O)c1cc(OC)c(OC)c(OC)c1,?,-1.9,-0.7,2.94µM*,-5.7%,-11.7%
O=C(O)c1cccc(Cn2c(Cl)c(/C=N/Nc3ccccc3)sc2=O)c1,?,7.8,48.8,?,0.0%,-12.8%
Cc1c(NC(=O)COC(=O)c2cccc(F)c2)c(=O)n(-c2ccccc2)n1C,nt,nt,nt,nt,nt,6.8%
C[C@H](NC(c1cccc2nc(O)c(O)nc12)P(=O)(O)O)c1ccc(Br)cc1 (stereo partly drawn),nt,-4.1,-8.4,nt,nt,nt
